Some test systems named below: NCI-H23 lung; HOP-62 NSCLC; NCI-H460 lung; HOP-92 NSCLC; NCI-H522 lung; A549/ATCC NSCLC; 786-0 renal; COLO 205 colon; DU-145 prostate; K-562 leukemia; MDA-MB-231 breast; RXF 393 renal; SF-268 CNS; SF-295 CNS; SF-539 CNS; UACC-257 melanoma; M14 melanoma; HCT-15 colon; MALME-3M melanoma.
Assay in all cases: NCI-60 one-dose screen, 48 h (100 = growth as untreated, 0 = no growth, -100 = all killed)
Holding throughout (settings): 10 µM unless noted

The structures appear in SMILES notation. Compounds without any hit were thinned out: in the full panel of roughly 83,000, 20% have a hit.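 Results are percent growth after 48 hours of single-concentration exposure. 100 means growth as in untreated cells, lower positive values show inhibition; negative values down to -100 show cell death.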 Values without a mark were called inactive. Active and inactive are the calls of the source. Rule for the calls: active = growth percent below 10; inactive = the rest.

As for `O=C(Nc1ccc(-c2nc3ccc(NC(=O)c4ccc(Cl)cc4)cc3[nH]2)cc1)c1ccc(Cl)cc1`, the growth with NCI-H23 lung is 56%; in the assay on HOP-62 NSCLC, 29.2%; in the assay with NCI-H460 lung, 26.3%; in the assay on HOP-92 NSCLC it was 41.2%; with NCI-H522 lung it was -65.6% (active); with A549/ATCC NSCLC, 4.64% (active). Further, the growth with 786-0 renal was -22.8% (active); in the assay with COLO 205 colon, -74.3% (active); with DU-145 prostate, 44.1%; in the assay with K-562 leukemia it was -1.36% (active); with MDA-MB-231 breast, -0.679% (active); in the assay on RXF 393 renal, -49% (active). For the same compound, the growth in the assay with SF-268 CNS was 43.7%; in the assay with SF-295 CNS it was -68% (active); in the assay on SF-539 CNS it was -68.2% (active); with UACC-257 melanoma, -15.8% (active); in the assay with M14 melanoma, 2.14% (active); in the assay on HCT-15 colon, 32.1%.
Turning to `NNC(=O)CNC(=O)Nc1n[nH]c(=S)s1`, the growth in the assay with NCI-H23 lung was 100%; in the assay on HOP-62 NSCLC it was 100%; in the assay on NCI-H460 lung it was 105%; with HOP-92 NSCLC, 91.7%; in the assay on NCI-H522 lung it was 88.7%; in the assay on A549/ATCC NSCLC, 105%. In addition, the growth in the assay with 786-0 renal was 103%; in the assay with COLO 205 colon, 107%; in the assay with DU-145 prostate, 107%; in the assay with K-562 leukemia it was 90.3%; in the assay with MALME-3M melanoma, 87%; in the assay with MDA-MB-231 breast, 112%. Further, the growth was 124% in the assay on RXF 393 renal; 107% with SF-268 CNS; 94% in the assay with SF-295 CNS; 109% in the assay on SF-539 CNS; 99.9% in the assay on UACC-257 melanoma; 93.5% in the assay with M14 melanoma. Further, the growth with HCT-15 colon was 109%.
Take `O=S(=O)(Nc1ncccn1)c1ccc(NC2Nc3nc4ccccc4nc3S2)cc1` (stereo not given): the growth with NCI-H23 lung was 97%; in the assay on HOP-62 NSCLC, 99.6%; with NCI-H460 lung, 103%; in the assay on HOP-92 NSCLC, 105%; in the assay with NCI-H522 lung, 94.5%; with A549/ATCC NSCLC, 95.8%. Also, the growth in the assay with 786-0 renal is 100%; in the assay with DU-145 prostate, 105%; in the assay with K-562 leukemia it was 98.2%; in the assay with MALME-3M melanoma, 96.1%; with MDA-MB-231 breast, 99.3%; in the assay on RXF 393 renal, 109%. Also, the growth is 97.9% in the assay with SF-268 CNS; 99.5% with SF-295 CNS; 95.5% with SF-539 CNS; 94% in the assay on UACC-257 melanoma; 95.5% with M14 melanoma; 96.9% with HCT-15 colon.
`COc1ccc(/C=c2\sc3n(c2=O)NC2C(N=3)N(C)C(=O)N2C)cc1` (stereo not given): the growth in the assay on NCI-H23 lung is 96.6%; in the assay with HOP-62 NSCLC, 101%; with NCI-H460 lung it was 108%; with HOP-92 NSCLC, 100%; in the assay with NCI-H522 lung it was 86.6%; with A549/ATCC NSCLC it was 99.8%. Besides, the growth was 97.7% in the assay on 786-0 renal; 102% in the assay with COLO 205 colon; 110% with DU-145 prostate; 89.3% in the assay with K-562 leukemia; 97.6% in the assay on MALME-3M melanoma; 96.8% with MDA-MB-231 breast. For the same compound, the growth in the assay on RXF 393 renal is 101%; with SF-268 CNS it was 93.5%; in the assay with SF-295 CNS, 100%; in the assay on SF-539 CNS, 95.5%; with UACC-257 melanoma, 102%; in the assay on M14 melanoma, 96.5%. Also, in the assay with HCT-15 colon, the growth was 96.4%.
As for `COc1ccc(Cn2c(Br)c3c(c2-c2cc(OC)c(OC)c(OC)c2)CCc2sc(NC(=O)c4ccc(OC)cc4)nc2-3)cc1`, the growth in the assay on NCI-H23 lung was 91.9%; with HOP-62 NSCLC, 106%; in the assay on NCI-H460 lung, 98%; in the assay with HOP-92 NSCLC, 89.1%; with NCI-H522 lung, 85.4%; with A549/ATCC NSCLC, 94.2%. The growth is 89.8% in the assay on 786-0 renal; 107% in the assay with COLO 205 colon; 102% with DU-145 prostate; 84.6% in the assay on K-562 leukemia; 86.1% in the assay with MALME-3M melanoma; 87.1% in the assay on MDA-MB-231 breast. For the same compound, the growth in the assay with RXF 393 renal was 91.9%; in the assay on SF-268 CNS, 78.6%; in the assay with SF-295 CNS it was 67.8%; with SF-539 CNS it was 100%; with UACC-257 melanoma, 116%; in the assay with M14 melanoma, 97.4%. Moreover, in the assay with HCT-15 colon, the growth was 98.3%.
For `COc1cc(CNC(=O)c2ccsc2Nc2ccnc(C(F)(F)F)c2)ccc1O`, the growth with NCI-H23 lung was 92.3%; with HOP-62 NSCLC it was 126%; in the assay on NCI-H460 lung, 102%; in the assay with HOP-92 NSCLC, 81.3%; in the assay on NCI-H522 lung, 87%; in the assay with A549/ATCC NSCLC, 100%. Besides, the growth with 786-0 renal was 98.1%; in the assay with COLO 205 colon, 106%; in the assay on DU-145 prostate it was 107%; in the assay on K-562 leukemia, 96.6%; in the assay with MALME-3M melanoma, 64.4%; in the assay with MDA-MB-231 breast it was 102%. For the same compound, the growth was 106% with RXF 393 renal; 94.1% in the assay on SF-268 CNS; 104% in the assay on SF-295 CNS; 102% with SF-539 CNS; 107% in the assay on UACC-257 melanoma; 100% with M14 melanoma. The growth in the assay on HCT-15 colon was 99.1%.
Take `CCCc1c(C)c2sc(=O)[nH]c2[nH]c1=O`: the growth in the assay with NCI-H23 lung is 104%; with HOP-62 NSCLC, 107%; in the assay with NCI-H460 lung, 107%; with HOP-92 NSCLC, 104%; in the assay with NCI-H522 lung, 96%; in the assay on A549/ATCC NSCLC it was 103%. Further, the growth is 109% in the assay with 786-0 renal; 113% with COLO 205 colon; 114% in the assay with DU-145 prostate; 107% in the assay on K-562 leukemia; 108% in the assay on MALME-3M melanoma; 105% in the assay with MDA-MB-231 breast. In addition, the growth in the assay on RXF 393 renal is 107%; in the assay on SF-268 CNS it was 99.6%; in the assay with SF-295 CNS, 108%; with SF-539 CNS it was 96.7%; in the assay with UACC-257 melanoma it was 103%; in the assay with M14 melanoma, 108%. The growth in the assay on HCT-15 colon is 103%.
Regarding `Oc1c(CN2CCN(c3ccccc3F)CC2)cc(Br)c2cccnc12`, the growth in the assay on NCI-H23 lung was 44.6%; in the assay with HOP-62 NSCLC it was -75% (active); in the assay on NCI-H460 lung, -73.1% (active); with HOP-92 NSCLC, -5.84% (active); with NCI-H522 lung, -65% (active); with A549/ATCC NSCLC, -65% (active). The growth in the assay on 786-0 renal is -83.5% (active); in the assay on COLO 205 colon, -8.74% (active); in the assay with DU-145 prostate it was -32% (active); in the assay with K-562 leukemia it was 1.01% (active); in the assay on MALME-3M melanoma it was -58.2% (active); with MDA-MB-231 breast, -33.5% (active). Also, the growth in the assay with RXF 393 renal was -57.5% (active); in the assay on SF-268 CNS, 0.474% (active); in the assay on SF-295 CNS it was -72.5% (active); in the assay with SF-539 CNS, -90.5% (active); with UACC-257 melanoma, 11.3%; in the assay with M14 melanoma, -3.56% (active). The growth in the assay with HCT-15 colon was -4.53% (active).

These data come from PubChem BioAssay (NCI).
